An excerpt weighted towards active compounds, which were near 2.1% of everything screened.
HIF activator – HIF pathway transcriptional activation. U2OS HRE-luciferase reporter, luminescence; normalized: DMSO 0%, desferrioxamine 100%. activation, % at 7.5 µM (by protocol). actives 0.32% (n = 300,000);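 active = mean activation of at least 10% of the iron chelator positive control signal, with at least half of replicates also reaching 10%; inconclusive = mean and replicate majority disagree about reaching 10%; inactive = mean and most replicates under 10%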
aSyn 5UTR inh – 5' untranslated region of α-synuclein, MLPCN primary screen. alpha-synuclein 5'UTR reporter, inhibitor activity. inhibition, % (tested at 7.5 µM). actives 0.82% (n = 300,000); in the data active = inhibition above about 60%; inconclusive = no clear call, values can overlap the other calls;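 also: H4 neuroglioblastoma cells stably carrying SNCA 5'UTR luciferase fusion; 0% = DMSO wells and 100% = positive control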
KLF5 inh – inhibitors of KLF5 expression | DLD-1 KLF5 promoter-luciferase reporter, luminescence | inhibition, % at 5 µM | actives 0.23% (n = 290,000) | AID 1700;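 active = inhibition above a per-plate limit of that plate's mean compound inhibition plus 3 SD, cut at about 60% in these data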;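 also: 0% = DMSO wells and 100% = LY294002 at 200 µM; higher means less KLF5 promoter-driven luciferase light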
Wee1 degr inh – human Wee1 degradation inhibition, primary screen | HeLa Luc-Wee1K328M stability, luciferase luminescence; 100% = proteasome inhibitor MG132 effect | reporter increase, % at 5 µM | actives 1.2% (n = 220,000) | AID 1321;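 active = activation above the mean of all tested compounds plus 3 SD, set per screening run, cut at about 8.8% in these data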;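 also: cells exposed to compound for 20 h before luminescence read; 0% = DMSO alone and 100% = MG132 at 30 µM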
Target sequence (P30291 whole entry K328M): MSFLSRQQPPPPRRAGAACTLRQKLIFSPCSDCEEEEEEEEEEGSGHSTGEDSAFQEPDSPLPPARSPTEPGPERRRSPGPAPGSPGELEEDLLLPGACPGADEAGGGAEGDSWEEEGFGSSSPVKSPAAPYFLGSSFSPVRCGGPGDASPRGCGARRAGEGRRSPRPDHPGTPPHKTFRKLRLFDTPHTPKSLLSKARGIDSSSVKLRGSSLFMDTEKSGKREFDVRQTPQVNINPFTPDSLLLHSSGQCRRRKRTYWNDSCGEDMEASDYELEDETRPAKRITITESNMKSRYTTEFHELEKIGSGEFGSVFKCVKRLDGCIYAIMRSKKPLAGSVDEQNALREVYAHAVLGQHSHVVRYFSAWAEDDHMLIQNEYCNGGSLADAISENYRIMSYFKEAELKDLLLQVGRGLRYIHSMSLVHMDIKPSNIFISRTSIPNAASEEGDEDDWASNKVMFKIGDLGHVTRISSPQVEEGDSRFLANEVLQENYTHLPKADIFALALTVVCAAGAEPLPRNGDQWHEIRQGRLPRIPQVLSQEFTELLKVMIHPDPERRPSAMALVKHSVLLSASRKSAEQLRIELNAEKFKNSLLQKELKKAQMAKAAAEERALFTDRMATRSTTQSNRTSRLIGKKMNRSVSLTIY
Platelet DG rel – platelet dense granule release activity | human platelet-rich plasma, SFLLRN dense granule ATP release, luminescence | inhibition, %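 (compounds screened at 7.5 µM in platelet-rich plasma)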 | actives 0.22% (n = 300,000);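 active = mean replicate score, as percent of positive control, at or above 50; inconclusive = mean below 50 but at least one replicate at or above 50; inactive = mean and every replicate below 50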
The depositor's hits bear a star; i = inactive; ? = inconclusive; nt = no result given.

SMILES	HIF activator	aSyn 5UTR inh	KLF5 inh	Wee1 degr inh	Platelet DG rel
O=C(Cc1ccccc1)Nc1ccccc1C(=O)Nc1ccccc1	-1	-24	-13	11*	14
Nc1cccc2c1C(=O)N(Cc1cccc(Cl)c1)C2=O	0	22	15	11*	5
Cc1ccc(S(=O)(=O)c2nc(-c3ccccc3Cl)oc2N(C)C)cc1	56*	14	6	nt	2
COc1ccc(C(=O)Nc2ccc(NC(=O)c3ccccn3)cn2)cc1	2	-35	-21	nt	3
Cc1cc(C(=O)N/N=C/c2cccc(OC(=O)c3cccc(Br)c3)c2)n[nH]1	nt	nt	-31	nt	nt
O=C(Nc1ccc(N2CCOCC2)c(Cl)c1)c1ccc(Br)o1	3	-253	-112	11*	3
CCC(C)c1ccc2oc(-c3ccc(NC(=O)Cn4cnc5c(=O)n(C)c(=O)n(C)c54)cc3)nc2c1 (centres undefined)	10*	-114	-11	-2	2
Cn1nccc1C(=O)N1CCCC(N2CCN(Cc3ccc4c(c3)OCO4)CC2)C1 (centres undefined)	0	-5	-22	nt	3
O=[N+]([O-])/C=C/c1cn(Cc2ccc(Cl)cc2)c2ccccc12	0	65*	1	-3	-2
CN(C)c1ccc(N=Nc2cccc3ccoc23)cc1	4	-136	-128	9.0*	0
CC(C)C(=O)NC(c1cccc([N+](=O)[O-])c1)c1ccc2cccnc2c1O (centres undefined)	95*	91*	79*	nt	1
CCn1cc(C(=O)NCCCOC(C)C)c(=O)c2cc(S(=O)(=O)N3CCOCC3)ccc21	0	-27	-24	nt	5
CN(C)S(=O)(=O)c1ccc(C(=O)NCc2nnc(SCC(=O)NCc3ccco3)o2)cc1	0	-7	-17	nt	-11
O=C(COc1ccc(Cl)cc1)Nc1ccc2c(c1)nc1n2CCOC1	0	7	-15	nt	5
COc1cccc(CNC(=O)CSc2nc3ccc(C)cc3[nH]2)c1	0	19	-6	nt	6
S=C(NCCSCc1ccc(Cl)cc1Cl)Nc1ccccc1	-1	0	-28	0	nt
COc1ccccc1CCNC(=O)NC1CCCCC1	0	-37	-53	9.7*	-1
CC(=O)c1c(C)[nH]c(C(=O)Nc2nc(C)cs2)c1C	-5	86*	19	3	11
Cc1nc(C(=O)NNC(=O)c2c(-c3c(Cl)cccc3Cl)noc2C)cs1	0	63*	6	-1	-7
COc1ccc(Cl)cc1NC(=O)c1cc(S(=O)(=O)N2CCCC2)cn1C	0	2	-16	nt	63*
O=C(N/N=C/c1cc(Br)ccc1O)c1ccccc1Cl	26*	67*	14	-3	5
O=C(Nc1ccccc1O)c1ccc(NC(=O)C2CC2)cc1	58*	i	-171	nt	4
CC(C)(C)OC(=O)N1CCC2(CC1)Oc1ccc(Cl)cc1C(=O)C21CC(c2ccc(Cl)cc2)=NO1 (centres undefined)	0	9	nt	nt	2
C=CCn1c(=O)c2ccc(C(=O)NCc3ccccc3)cc2n(Cc2ccc(C)cc2)c1=O	0	11	-18	-1	4
Oc1ccccc1-c1cc(C(F)(F)C(F)F)nc(-c2ccccc2)n1	nt	nt	1	-3	-3
SMILES	HIF activator	aSyn 5UTR inh	KLF5 inh	Wee1 degr inh	Platelet DG rel
CCCC1Cc2nc(Cl)c(C#N)cc2CO1 (centres undefined)	-1	6	-4	-3	-23
O=C(c1ccccc1)c1cnc(-c2ccc(Cl)cc2)s1	-4	-20	-75	-1	3
Oc1ccccc1N=Nc1nc(-c2ccccc2)c(-c2ccccc2)[nH]1	220*	107*	50	4	5
CC(C)CC(=O)NC(=S)Nc1ccc(N2CCCC2)c(Cl)c1	1	-43	-33	10*	15
CC(C)(C)OC(=O)N1CCC[C@H]1C(=O)NCc1ccc(Cl)cc1Cl	-1	0	-8	10*	7
Cc1ccc(NC(=O)C2CCCN2C(=O)OC(C)(C)C)cc1C (centres undefined)	0	-2	-11	10*	1
O=C(Nc1c2c(nn1-c1ccc(Cl)cc1)CS(=O)(=O)C2)C1CC1	0	-15	-28	nt	14
Nc1nn(-c2ccccc2)c(N)c1N=Nc1cccc(F)c1	3	-57	-36	9	-32
Cc1nn(-c2ccccc2)c2c1C(c1ccc(Br)s1)C(C#N)=C(N)O2 (centres undefined)	nt	nt	-7	9.1*	nt
CC(=O)Nc1nc2ccccc2n1CCN1CCOCC1	0	-7	-28	-3	0
Cc1ccc2oc(-c3cccc(NC(=O)Cn4cnc5c(=O)n(C)c(=O)n(C)c54)c3)nc2c1	1	-119	-20	1	10
Cc1onc(-c2c(Cl)cccc2Cl)c1C(=O)Nc1nc(C(C)(C)C)cs1	-3	80*	15	3	22
O=C(c1ccccc1)c1c2c(cc3sc4ccccc4[n+]13)-c1cccc3cccc-2c13	nt	nt	-9	-2	nt
CC1CCCCN1C(=S)Nc1ccc2nc3n(c(=O)c2c1)CCCCC3 (centres undefined)	0	3	-15	0	-5
O=C(NCCOC12CC3CC(CC(C3)C1)C2)c1cccc(Br)c1	0	11	-2	-3	0
CN(C)CCNc1ncnc2c1sc1nc(N3CCOCC3)c3c(c12)CC(C)(C)SC3	-7	72*	-29	1	15
Cc1cc(C)c2c3c(sc2n1)C(=O)N(C)CC(=O)N3	0	-15	-24	-2	2
COC(=O)Cc1ccc(NC(=S)NC(C)(C)C)cc1	25*	-6	-28	2	-3
Cc1occc1C(=O)N1CCCC(CO)(Cc2ccc(F)cc2F)C1 (centres undefined)	0	-11	1	nt	4
C[C@@H]1NC(=O)[C@H](CCC(=O)O)NC(=O)c2cc([N+](=O)[O-])cc(F)c2NCCC[C@@H](C(N)=O)NC1=O	-2	8	-36	-2	-1
CCOC(=O)c1sc(NC(=O)Nc2ccccc2F)nc1C	-1	70*	-79	-2	8
COc1ccc(CC(=O)Oc2ccccc2Cl)cc1S(=O)(=O)N1CCOCC1	0	-1	nt	nt	-6
COc1ccccc1OC1OC2COC(c3ccco3)OC2C(O)C1NC(C)=O (centres undefined)	0	10	-34	9.1*	5
c1ccc(-c2nnc(-c3ccccn3)nn2)nc1	2	-122	nt	nt	36
Cn1cc(/C=C/c2cc[n+](C)cc2)c2cc(Cl)ccc21	-2	64*	19	nt	5
C=CCNC(=S)Nc1ccc(C)cc1[N+](=O)[O-]	2	-51	-24	9.1*	-8
COc1ccc2no[n+]([O-])c2c1	0	-13	-9	2	-7
O=C(/C=C/c1ccccc1[N+](=O)[O-])N1CCCCC1	0	-6	-10	9.1*	-3
COc1cccc(NC(=O)CN(C)C(=O)c2oc3c(ccc4ccccc43)c2C)c1	0	10	nt	nt	19
O=C(O)c1ccccc1C(=O)N1CCN(c2cccc(Cl)c2)CC1	-3	-1	6	0	10

Screens (PubChem)
